This passage reports inhibition results from ChEMBL document CHEMBL3433997, “St. Jude Leishmania screening dataset” (2016).

What all share (assay type): functional
Experiment [1] has as its target Solute carrier family 2, facilitated glucose transporter member 1 (Homo sapiens) (UniProt P11166). Put plainly: ST_JUDE_LEISH: Cytotoxicity at 2uM final concentration against transgenic Leishmania Mexicana promastigotes LmGLUT1 that are glucose transport deficient and complemented with the human glucose transporter GLUT1. Activity is measured by DNA content using SYBR green in vitro.

In experiment [2] the target is Hexose transporter 1 (Plasmodium falciparum) (UniProt O97467). The experiment can be described thus: ST_JUDE_LEISH: Cytotoxicity at 2uM final concentration against transgenic Leishmania Mexicana promastigotes LmPfHT that are glucose transport deficient and complemented with the Plasmodium falciparum hexose transporter. Activity is measured by DNA content using SYBR green in vitro.

The target in experiment [3] is Glucose transporter (Leishmania mexicana) (UniProt O61059). Put plainly: ST_JUDE_LEISH: Cytotoxicity at 2uM final concentration against transgenic Leishmania Mexicana promastigotes LmGT2 that are glucose transport deficient and complemented with the L. Mexicana glucose transporter 2. Activity is measured by DNA content using SYBR green in vitro.

The structures appear in SMILES notation.

The inhibition is the drop in the measured response relative to a control, in per cent.

Solute carrier family 2, facilitated glucose transporter member 1 (Homo sapiens), sequence (P11166 whole entry): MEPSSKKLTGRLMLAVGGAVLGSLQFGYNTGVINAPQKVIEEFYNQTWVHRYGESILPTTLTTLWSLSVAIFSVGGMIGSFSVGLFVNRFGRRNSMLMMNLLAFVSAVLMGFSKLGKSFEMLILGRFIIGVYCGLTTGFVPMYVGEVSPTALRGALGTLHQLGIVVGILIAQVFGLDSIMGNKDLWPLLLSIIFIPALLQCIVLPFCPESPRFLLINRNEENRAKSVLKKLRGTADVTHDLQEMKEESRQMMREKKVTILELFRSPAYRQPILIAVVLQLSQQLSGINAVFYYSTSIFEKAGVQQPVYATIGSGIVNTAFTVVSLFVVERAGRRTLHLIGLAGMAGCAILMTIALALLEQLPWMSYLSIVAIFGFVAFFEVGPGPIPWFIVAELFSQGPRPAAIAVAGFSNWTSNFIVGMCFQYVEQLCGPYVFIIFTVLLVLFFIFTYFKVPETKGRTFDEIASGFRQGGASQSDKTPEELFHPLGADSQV

On to `COC(=O)c1ccc(CC(C)NCC(O)c2cccc(OCc3ccccc3)c2)cc1` (stereo unspecified), for which the inhibition in experiment [1] was found to be 7.34%; in experiment [2], 7.31%; in experiment [3] it was 8.15%.
As for `N=C(N)NC(=O)Nc1ccc([N+](=O)[O-])c(Cl)c1`, the inhibition in experiment [1] stood at 0.15%; in experiment [2], 1.53%; in experiment [3] it was 0.59%.
For `Cc1cc(O)cc2c(C3CCN(CC4CCN(C(=O)/C=C/c5ccc(Cl)c(Cl)c5)CC4)CC3)c[nH]c12`, in that order: 0.1%, -0.37% and 0.13%.
The corresponding values for `COc1cccc(CC(C)NCC(O)c2cccc(Cl)c2)c1` (stereo unspecified) are 0.74%, 2.67% and 1.92%.
The corresponding values for `Cc1ccc(CC(C)(C)NCC(O)c2cccc(C(F)(F)F)c2)cc1` (stereo unspecified) are 2.49%, 2.91% and 3.49%.
For `O=[N+]([O-])c1ccc(Oc2c(Cl)cc(S(=O)(=O)NC3CCC(CN4CCC(c5c[nH]c6ccccc56)CC4)CC3)cc2Cl)c(Cl)c1` (stereo unspecified), the values for the inhibition in experiment [1], in experiment [2] and in experiment [3] were 2.41%, 0.39% and -1.14%, respectively.
With `COc1ccc(OC)c(C=CC(=O)NC2CCC(CN3CCC(c4c[nH]c5ccccc45)CC3)CC2)c1` (stereo unspecified), the inhibition in experiment [1] is -2.94%; in experiment [2], -0.24%; in experiment [3], -0.07%.
The corresponding values for `O=C(COc1ccc(Cl)cc1)N1CCC(CN2CCC(c3c[nH]c4ccccc34)CC2)CC1` are -2.1%, -1.7% and -4.27%.
The corresponding values for `O=C(Cc1cc(=O)oc2cc(O)ccc12)NC1CCC(CN2CCC(c3c[nH]c4ccccc34)CC2)CC1` (stereo unspecified) are 2.39%, 2.2% and 2.14%.
For `C=C[C@H]1CN2CC[C@H]1C[C@@H]2[C@@H](O)c1ccnc2ccccc12`, in that order: -1.24%, 1.12% and 0.13%.
For the compound `CCCCC1(NC(=O)[C@H](CC(C)C)Nc2ccc(C#N)c3ccccc23)CCCCC1`, the inhibition in experiment [1] was found to be 1.12%; in experiment [2], 4.9%; in experiment [3] it was 2.56%.
The corresponding values for `CCCCCc1cc(O)c2c(c1)OC(C)(C)CC2C1=CCN(Cc2cnc3ccccc3c2)CC1` (stereo unspecified) are 1.53%, 1.25% and 0.64%.
